Bioassay records: PubChem BioAssay, several laboratories
PG9 Ab binder – binds the HIV-1 gp120 antibody PG9; TR-FRET gp120-PG9 antibody binding; inhibition, % at 6.7 µM; actives 0.43% (n = 360,000); AID 624416; in the data active = inhibition above about 8.5%
EP2 modulator – modulators of human EP2 prostaglandin E2 receptor; actives 0.83% (n = 260,000); induction, % at 25 µM; AID 940; EP2-expressing cells, cAMP HTRF FRET, PGE2 co-stimulation; P43116;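 active = compounds whose cAMP rise, as percent of the full-agonist control response, exceeds 60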;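 also: rat C6 glioma line stably carrying human EP2 under a CMV promoter; the protocol text gives 20 µM as final concentration; 100% = response of wells given 1 µM PGE2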
Target sequence (P43116 whole entry, looked up): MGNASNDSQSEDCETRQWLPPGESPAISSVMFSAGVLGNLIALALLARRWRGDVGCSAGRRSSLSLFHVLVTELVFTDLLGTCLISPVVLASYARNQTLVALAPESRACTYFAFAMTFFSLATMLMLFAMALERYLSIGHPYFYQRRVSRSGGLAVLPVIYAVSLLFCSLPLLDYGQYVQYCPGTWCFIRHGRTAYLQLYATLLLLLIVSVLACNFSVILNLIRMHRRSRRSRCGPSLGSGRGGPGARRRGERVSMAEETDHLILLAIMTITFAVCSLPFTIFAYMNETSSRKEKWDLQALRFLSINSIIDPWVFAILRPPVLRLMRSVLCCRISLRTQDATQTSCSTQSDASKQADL
SKN-1 inh – C. elegans SKN-1 inhibition; C. elegans VP596 Pgst-4::GFP/RFP ratio, acrylamide-induced, 24 h; inhibition, % at 21.8 µM; actives 0.49% (n = 360,000);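 active = interference check ratio from 0.5 to 1.5 plus GFP to RFP signal ratio inhibition reaching or exceeding a fixed threshold, cut at about 30% in these data, passing the limit was not always enough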
RAM network inh – blocks the yeast RAM network; S. cerevisiae dse1pr::URA3 reporter, 5-FOA growth OD615, 2 d; analog-sensitive cbk1-as2 kinase mutant strain; inhibition, % at 50 µM; actives 1.8% (n = 190,000); AID 868;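 active = inhibition above a set limit, 3 SD over mean compound inhibition, cut at about 8.4% in these data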;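 also: 0% = DMSO-only wells with no growth and 100% = 10 µM 1-NA-PP1 full growth; inhibition rescues growth on 5-FOA so higher OD means more RAM inhibition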
EP2 antag – blocks the human prostaglandin E2 receptor EP2; inhibition, % at 25 µM; C6 glioma cells expressing human EP2, cAMP TR-FRET; cells stimulated with saturating PGE2; actives 0.52% (n = 260,000);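 active = percent inhibition above 40 after rounding to a whole number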;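 also: rat C6 glioma host cells with rolipram phosphodiesterase inhibitor present; the protocol text gives 20 µM as final concentration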
NR1D1 modulator – modulates human Rev-erb alpha binding to DNA | P20393 | Rev-erbα–FITC-DNA binding, fluorescence polarization, 90 min | activity, % at 10 µM | actives 0.79% (n = 370,000);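 active = activity above about 14%, limit read from the data; passing the limit was not always enough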;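 also: 0% = DMSO wells with 35 nM protein and 100% = DMSO wells with 750 nM protein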
RAM efflux-def – RAM network inhibition, efflux-deficient strain | shares compounds with RAM network inh | S. cerevisiae efflux-deficient reporter strain, 5-FOA growth OD615, 2 days | max inhibition, % | 1,200 tested, under 10 active | AID 1305; call rule not given here;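 also: plate controls were vehicle for no effect and reference inhibitor for full effect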
The depositor's hits bear a star; nt = no result shown. This is a sample that favours compounds with a hit; in the whole collection about 2.9% have one here.

SMILES	PG9 Ab binder	EP2 modulator	SKN-1 inh	RAM network inh	EP2 antag	NR1D1 modulator	RAM efflux-def
COc1ccc(Oc2ccc(/C=C/C(=O)c3cccc(OC)c3)cc2[N+](=O)[O-])cc1	-1	-44	6	11*	15	-3	5
O=C(O)c1ccc2c3c(cccc13)C(=O)N(c1ccccc1)C2=O	1	23	5	4	5	-9	nt
CC(C)C[C@H](NC(=O)c1nc[nH]c1C(=O)NCc1ccccc1)C(=O)OCc1ccccc1	-1	11	13	14*	6	4	8
Cc1ccccc1OCC(=O)Nc1ccc2c(c1)OCCO2	0	-6	1	nt	5	0	nt
CC(C)Cn1c(SCC(=O)N(C)C2CCS(=O)(=O)C2)nc2cc(Cl)ccc2c1=O (configuration not stated)	-2	nt	1	nt	nt	4	nt
CCOCCCNC(=O)C1CCCN1C(=O)NCc1ccccc1 (configuration not stated)	nt	-6	nt	nt	17	nt	nt
COc1ccc(CC(=O)Nc2cc3oc4ccccc4c3cc2OC)cc1	-2	-24	16	12*	3	-2	3
COc1cc(NC(=O)COC(=O)Cc2ccc(-c3ccccc3)cc2)cc(OC)c1	1	-41	-7	17*	7	7	4
Cc1ccc(S(=O)(=O)N2CCC(=O)N(C(COCc3ccc(Cl)c(Cl)c3)Cc3ccccc3)CC2)cc1 (configuration not stated)	nt	31	nt	12*	9	nt	3
CN(C)CCn1nc(-c2nccc3ccccc23)oc1=O	nt	-16	nt	nt	11	nt	nt
O=C(NC(=S)Nc1ccc(Oc2ccccc2)cc1)c1ccc(Cl)cc1	-1	30	0	12*	21	7	2
Cc1cccc(COCC(Cc2ccccc2)N2CCN(C(=O)c3ccc(C(F)(F)F)cc3)CCC2=O)c1 (configuration not stated)	nt	18	-8	13*	3	nt	1
COc1ccc(N2CCN(CC(O)c3ccc4c(c3)CCCN4C(C)=O)CC2)cc1 (configuration not stated)	nt	-29	nt	nt	8	nt	nt
CCOC(=O)Cc1csc(NC(=O)c2c(O)c3ccccc3n(CC(C)C)c2=O)n1	1	24	11	13*	8	3	3
Cc1noc(NS(=O)(=O)c2ccc(N/C=C\C(=O)c3cccs3)cc2)c1C	0	2	-2	12*	9	1	6
COC(=O)c1ccc(Cl)cc1NC(=O)/C=C/c1ccc(C)o1	-2	17	8	13*	7	1	4
C=CCNC(=O)/C(C#N)=C/c1ccc(OS(=O)(=O)c2ccc(C)cc2)c(OC)c1	-1	-39	0	15*	13	3	2
Cc1ccc(NC(=O)CC(=O)Nc2ccc(C)cc2C)c(C)c1	-1	nt	21	nt	nt	2	nt
Cc1ccccc1C(=O)NC(=S)Nc1ccc(Oc2ccc(Cl)cc2)cc1	1	18	-2	13*	15	8	3
COc1cc(OC)cc(C(=O)N[C@H](C(=O)OCC(=O)Nc2ccc(C(N)=O)cc2)C(C)C)c1	-2	2	13	1	6	0	nt
CCN(CC)c1ccc(C(=O)OCC(=O)Nc2ccccc2-c2ccccc2)cc1	-3	38	0	22*	9	-3	5
COc1cc(OC)cc(C(=O)N2CCN(C(C)C)CC2)c1	nt	-28	nt	nt	12	nt	nt
CCNC(=S)N(CCCN1CCOCC1)Cc1cc2ccc(C)c(C)c2[nH]c1=O	nt	6	nt	nt	9	nt	nt
Cc1cc2c(s1)c1cnn(Cc3ccccn3)c(=O)c1n2Cc1ccc(F)cc1	nt	38	nt	nt	nt	nt	nt
C=CCSc1nc(-c2ccc(OC)cc2)c(C#N)c(=O)n1CC=C	1	43	12	12*	9	2	2
SMILES	PG9 Ab binder	EP2 modulator	SKN-1 inh	RAM network inh	EP2 antag	NR1D1 modulator	RAM efflux-def
O=C(Nc1nccs1)c1ccc(COc2c(F)c(F)cc(F)c2F)o1	1	nt	-14	nt	nt	1	nt
CCN(CC)CCNc1nc2c(c(=O)[nH]c(=O)n2C)n1Cc1ccccc1C	nt	-48	nt	nt	6	nt	nt
Cc1ccc(C)c(N2CCN(C(=O)c3ccc(Cn4c(=S)[nH]c5ccc(N6CCOCC6)cc5c4=O)cc3)CC2)c1	-1	29	18	13*	14	1	3
COc1ccc(C(c2nnnn2Cc2ccco2)N2CCN(C)CC2)cc1OC (configuration not stated)	nt	-11	nt	nt	3	nt	nt
N#C/C(=C\C1=C(N2CCOCC2)C(=C/c2cccc([N+](=O)[O-])c2)/CC1)C(=O)Nc1ccccc1F	-1	17	84	11*	8	7	3
O=C1c2ccccc2NC(c2ccc(Cl)cc2Cl)N1O (configuration not stated)	-2	-15	-6	-1	15	-2	nt
CCOC(=O)C(C)Sc1nc(-c2cccs2)ccc1C#N (configuration not stated)	0	-16	8	13*	10	3	2
COc1ccc(/C=N/OCC(=O)NC(c2ccccc2)c2ccccc2)c(OC)c1	-2	49	-6	12*	13	1	3
CCCCC(=O)O[C@H]1CC[C@H]2[C@@H]3CCc4cc(O)ccc4[C@H]3CC[C@]12C	-4	34	-6	14*	14	-1	7
COC(=O)[C@H]1CN(C(=O)c2cscn2)C[C@@H]1c1ccc(F)cc1	nt	-30	nt	nt	nt	nt	nt
Brc1ccc(CSc2nnc(Cc3c[nH]c4ccccc34)o2)cc1	-1	5	-3	13*	nt	-5	2
